Results reported in the supplement of paper PMC8183993.
“And” between values parts separate entries of the source, which are not always exact repeats. Equal entries are not always repeated. Structures can show the parent of a compound that is named as a salt. ± gives the standard deviation of the averaged measurements. The full ranking holds about 3,200 compounds; the median of “nuclei count (viability) relative to DMSO” is about 99, and the lowest 2% start at about 16. The entries come from a sample that favours the lowest values as a whole.

What follows are compounds tested on U2OS (assay: nuclei count (viability) relative to DMSO (% of DMSO); higher = more viable cells). Conditions: 10 µM; 24 h.
Protocol: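 Primary image-based screen in U2OS cells: compounds at 10 uM for 24 h, then a 1 h o-propargyl-puromycin (OPP) pulse, click labelling, and high-throughput microscopy. Mean cytoplasmic OPP intensity and nuclei count were normalised to DMSO wells within each plate (DMSO = 100) and averaged over triplicate plates.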

Compared with `NC(N)=S` [Thiourea], `NC(=O)Nc1sc(-c2ccc(F)cc2)cc1C(N)=O` is lower in nuclei count: 103 for the first, 47 ± 0.38 for the second.

Going from `Nc1nc(N)c2nc(-c3cccc(O)c3)cnc2n1` to `CC[C@H](CO)Nc1nc(Nc2cccc(-c3ccccn3)c2)c2ncn(C(C)C)c2n1` [(R)-DRF053 dihydrochloride], the nuclei count falls from 94.7 ± 4.5 to 76.2.

Going from `c1ccc2sc(N3CCN(Cc4ccc5c(c4)OCO5)CC3)nc2c1` [2-[1-(4-Piperonyl)piperazinyl]benzothiazole] to `CCc1cncnc1N1CCN(Cc2nc3ccc(C(F)(F)F)cc3[nH]2)CC1`, the nuclei count falls from 111 to 99.88 ± 0.89.

Compared with `C[C@H](N[C@@H](CCc1ccccc1)C(=O)O)C(=O)N1CCC[C@H]1C(=O)O` [Enalaprilat dihydrate], `O=C(O)CNC(=O)C(CS)Cc1ccccc1` (racemic) [DL-Thiorphan] is higher in nuclei count: 94.3 for the first, 113 for the second.

Compared with `CC(C)c1nc(CN(C)C(=O)N[C@@H](CCN2CCOCC2)C(=O)N[C@H](CC[C@H](Cc2ccccc2)NC(=O)OCc2cncs2)Cc2ccccc2)cs1` [Cobicistat (GS-9350)], `CC(C)C[C@H](NC(=O)[C@H](CCc1ccccc1)NC(=O)CN1CCOCC1)C(=O)N[C@@H](Cc1ccccc1)C(=O)N[C@@H](CC(C)C)C(=O)[C@@]1(C)CO1` [Carfilzomib (PR-171)] is lower in nuclei count: 96.2 for the first, 7.25 for the second.

Compared with `CC1OC2(CS1)CN1CCC2CC1` (stereo not drawn) [Cevimeline hydrochloride], `C1COC(NC(C2CC2)C2CC2)=N1` [Rilmenidine hemifumarate] is higher in nuclei count: 101 for the first, 103 for the second.

Compared with `Cc1ccc(C(=O)c2cc(/C=C/C(=O)NO)n(C)c2)cc1`, `O=C(/C=C/c1ccc(O)cc1)CC(=O)/C=C/c1ccc(O)cc1` [bis-demethoxycurcumin] is higher in nuclei count: 92.7 for the first, 93.2 for the second.

Going from `CN(Cc1ccccc1)C(=O)[C@H](Cc1ccc2ccccc2c1)NC(=O)[C@@H]1C[C@@H](O)CN1C(=O)c1cn(C)c2ccccc12` to `CC(C(=O)Nc1cccc(/N=C/c2c(O)ccc3ccccc23)c1)c1ccccc1` (stereo not drawn) [Salermide], the nuclei count rises from 98 to 101.

Compared with `Cc1cc2c(cc1C1(c3ccc(C(=O)O)cn3)CC1)C(C)(C)CCC2(C)C`, `Cc1ccc2c(c1)C(=O)C1(O)CCN(c3ccccc3)C1=N2` (stereo not drawn) [(?)-Blebbistatin] is lower in nuclei count: 102 for the first, 96.3 for the second.

First: Cc1nc2ccc(NC(=O)Nc3ccnc4cccnc34)cc2o1
Second: Cc1ccc(NC(=O)c2ccc(CN3CCN(C)CC3)cc2)cc1Nc1nccc(-c2cccnc2)n1 [Imatinib mesylate]
The nuclei count of the first is higher: 99.6 for the first, 93.1 ± 2.5 for the second.

First: Cc1c(C(=O)NC2CCCCC2)sc2nc3ccc(N)cc3n12
Second: NC(=O)Nc1cc(-c2cccc(F)c2)sc1C(=O)N[C@H]1CCCNC1
The nuclei count of the first is higher: 99.5 for the first, 7.62 for the second.

Going from `Cc1cc(/C=C/c2ccc3cc(N(C)C)ccc3[n+]2C)c(C)n1-c1ccccc1` [Pyrvinium pamoate] to `COc1ccc(Br)cc1S(=O)(=O)NC(=O)/C=C/c1ccccc1Cc1ccc2ccccc2c1`, the nuclei count rises from 6.32 to 104.

Going from `CN1CCN(CCc2ccc(Cl)c(Cl)c2)CC1` [BD 1063 dihydrochloride] to `Cc1ccc(NC(=O)c2ccc(CN3CCN(C)CC3)cc2)cc1Nc1nccc(-c2cccnc2)n1` [Imatinib (STI571)], the nuclei count falls from 104 to 99.1.

First: OC(c1ccccc1)C1CCN(CCc2ccccc2)CC1 (stereo not drawn)
Second: CCN(CC)CCOc1ccc(Cc2ccccc2)cc1 [DPPE fumarate]
The nuclei count of the first is lower: 99.4 for the first, 101 for the second.

First: NS(=O)(=O)c1cccc2c1c([N+](=O)[O-])cc1nc(O)c(O)nc12 [NBQX disodium salt]
Second: O=C1c2ccccc2-c2nc3nonc3nc21
The nuclei count of the first is higher: 109 for the first, 44 for the second.

Compared with `NS(=O)(=O)c1cccc2c1c([N+](=O)[O-])cc1nc(O)c(O)nc12`, `Cn1c(CNc2ccc(C(=N)N)cc2)nc2cc(C(=O)N(CCC(=O)O)c3ccccn3)ccc21` [BIBR 953 (Dabigatran etexilate, Pradaxa)] is higher in nuclei count: 98.7 for the first, 108 for the second.

Going from `COc1cc(N2CCC(N)CC2)ccc1Nc1ncc(Cl)c(-c2c[nH]c3ccccc23)n1` to `CNC(=O)c1ccccc1Nc1nc(Nc2ccc(N3CCOCC3)cc2OC)ncc1Cl`, the nuclei count rises from 7.03 to 38.9 ± 1.6.

Compared with `CCOc1cc(N2CCC(O)CC2)ccc1Nc1ncc2c(n1)N(C)c1ccccc1C(=O)N2C`, `C=CC(=O)Nc1cccc(Nc2nc(Nc3ccc(N4CCN(C(C)=O)CC4)cc3OC)ncc2C(F)(F)F)c1` is lower in nuclei count: 95.5 for the first, 57.6 for the second.

First: CN(C(=O)c1ccc(F)cc1C(F)(F)F)C1CCN(c2nnc(-c3ccnn3C)c3ccccc23)CC1
Second: Cc1ccc(C(=O)Nc2ccc(CN3CCN(C)CC3)c(C(F)(F)F)c2)cc1C#Cc1cnc2cccnn12
The nuclei count of the first is higher: 101 for the first, 16.3 for the second.

First: C1=N/C2=N/c3ccc(OCCN4CCCC4)c(c3)COC/C=C/COCc3cccc(c3)C(=C1)N2 [Pacritinib (SB1518)]
Second: Cc1ccc(CC2(O)CCN(CCOc3ccc(O)cc3)CC2)cc1
The nuclei count of the first is lower: 16.7 for the first, 87.3 for the second.

Compared with `N=C(N)NC(=N)Nc1ccccc1` [1-Phenylbiguanide hydrochloride], `CC(=O)NNC(=O)N1Cc2ccccc2Oc2ccc(Cl)cc21` is lower in nuclei count: 95.6 for the first, 94.3 for the second.

Compared with `Cn1cc(C2=C(c3cn(CCCSC(=N)N)c4ccccc34)C(=O)NC2=O)c2ccccc21` [Ro 31-8220 mesylate], `CN1CCN(c2nc(C3=C(c4c[nH]c5ccccc45)C(=O)NC3=O)c3ccccc3n2)CC1` [Sotrastaurin (AEB071)] is higher in nuclei count: 10.6 for the first, 95.2 ± 3.4 for the second.

Going from `Cn1cc(C2=C(c3cn(CCCSC(=N)N)c4ccccc34)C(=O)NC2=O)c2ccccc21` [Ro 31-8220 Mesylate] to `COCC[n+]1c2c(n(Cc3cnccn3)c1C)C(=O)c1ccccc1C2=O`, the nuclei count falls from 29.7 to 14.1.

Going from `O=C(O)CCC/C=C\C[C@@H]1CO[C@H](C(F)(F)F)O[C@@H]1c1ccccc1O` to `CC(=O)NCC(=O)N1[C@@H]2CC[C@H]1c1ccc(Nc3ncc(C(F)(F)F)c(NC4CCC4)n3)cc12`, the nuclei count falls from 102 to 16.4.

Going from `CNC(C)C1CCC(N)C(OC2C(N)CC(N)C(OC3OCC(C)(O)C(NC)C3O)C2O)O1` (stereo not drawn) [Gentamycin sulfate (Gentacycol)] to `COc1cc([C@@H]2c3cc4c(cc3[C@@H](O[C@@H]3O[C@@H]5CO[C@@H](C)O[C@H]5[C@H](O)[C@H]3O)[C@H]3COC(=O)[C@H]23)OCO4)cc(OC)c1O` [Etoposide (VP-16)], the nuclei count falls from 79.5 to 50.9.

First: CC(C)c1noc(N2CCC(COc3ccc(-c4ccc(S(C)(=O)=O)cc4)nc3)CC2)n1
Second: Cc1ccc(NC(=O)c2ccc(CN3CCN(C)CC3)cc2)cc1Nc1nccc(-c2cccnc2)n1 [Imatinib Mesylate]
The nuclei count of the first is higher: 109 for the first, 96.8 for the second.

Going from `C=C(NC(=O)C(=C)NC(=O)c1csc(C2=N[C@@H]3c4csc(n4)[C@H]4NC(=O)c5csc(n5)[C@H]([C@](C)(O)[C@@H](C)O)NC(=O)[C@H]5CSC(=N5)/C(=C/C)NC(=O)[C@H]([C@@H](C)O)NC(=O)c5csc(n5)[C@]3(CC2)NC(=O)[C@H](C)NC(=O)C(=C)NC(=O)[C@H](C)NC(=O)[C@H]([C@@H](C)CC)N[C@@H]2C=Cc3c([C@H](C)O)cc(nc3[C@H]2O)C(=O)O[C@@H]4C)n1)C(N)=O` [Thiostrepton] to `COc1cc([C@@H]2c3cc4c(cc3[C@@H](O[C@@H]3O[C@@H]5CO[C@@H](c6cccs6)O[C@H]5[C@H](O)[C@H]3O)[C@H]3COC(=O)[C@H]23)OCO4)cc(OC)c1O` [Teniposide (Vumon)], the nuclei count falls from 16.2 to 15.5.

First: CC(=O)OC[C@H]1O[C@@H]([S-])[C@H](OC(C)=O)[C@@H](OC(C)=O)[C@@H]1OC(C)=O.CCP(CC)CC.[Au+] [Auranofin]
Second: CC(C)=CCC/C(C)=C/CC/C(C)=C/CSCC(=O)O [Farnesylthioacetic acid]
The nuclei count of the first is lower: 13.4 for the first, 97.9 for the second.

Compared with `CCN(C(=O)CO)[C@H]1CN(/C(=N\C#N)Nc2cccc(OC(F)F)c2)N=C1c1ccc(Cl)c(Cl)c1`, `CCN(CC)CCOc1ccc(Nc2ncc3cc(-c4c(Cl)cccc4Cl)c(=O)n(C)c3n2)cc1` is lower in nuclei count: 111 for the first, 7.54 for the second.

Going from `C=CC(=O)Nc1cccc(Nc2nc(Nc3ccc(NC4CN(CCF)C4)cc3OC)ncc2C(F)(F)F)c1` to `Cc1ccc(NC(=O)c2ccc(CN3CC[C@H](N(C)C)C3)c(C(F)(F)F)c2)cc1Nc1nccc(-c2cncnc2)n1` [Bafetinib (INNO-406)], the nuclei count rises from 20.7 to 77.9.

First: CCCCCCCCc1ccc(-c2ccc(C(=O)O)cc2)cc1
Second: CCCCCCCc1ccc(CCc2cccc(O)c2C(=O)O)cc1
The nuclei count of the first is higher: 108 for the first, 7.35 for the second.

Going from `CCCCCCCCc1ccc(CCC(N)(CO)CO)cc1` [Fingolimod (FTY720)] to `OCc1ccc(O[C@@H]2O[C@H](CO)[C@@H](O)[C@H](O)[C@H]2O)cc1` [Gastrodin (Gastrodine)], the nuclei count rises from 18.9 ± 0.71 to 94.5.

First: C1COC(NC(C2CC2)C2CC2)=N1 [Rilmenidine]
Second: C[C@]12CC[C@@H](O)C[C@@H]1CC[C@@H]1[C@@H]2CC[C@]2(C)C=CC[C@@H]12 [3a, 5a-Androstenol]
The nuclei count of the first is higher: 93.6 for the first, 90.5 for the second.

Going from `CC(C)(C)c1ccc(S(=O)(=O)/C=C/C#N)cc1` to `CC(Oc1ccc(O)cc1)(P(=O)(O)O)P(=O)(O)O`, the nuclei count rises from 43.7 to 105 ± 0.12.

Compared with `COc1cc([C@@H]2c3cc4c(cc3[C@@H](O[C@@H]3O[C@@H]5CO[C@@H](C)O[C@H]5[C@H](O)[C@H]3O)[C@H]3COC(=O)[C@H]23)OCO4)cc(OC)c1O` [Etoposide], `COc1ccc(CCC(=O)c2c(O)cc(O[C@@H]3O[C@H](CO)[C@@H](O)[C@H](O)[C@H]3O[C@@H]3O[C@@H](C)[C@H](O)[C@@H](O)[C@H]3O)cc2O)cc1O` [Neohesperidin dihydrochalcone (Nhdc)] is higher in nuclei count: 44.3 ± 2 for the first, 98.7 for the second.

Going from `CO[C@@H]1[C@H](O)[C@@H](CO)O[C@H]1n1cnc2c(NC3CCCCC3)ncnc21` to `COC(=O)[C@]12CCC(C)(C)C[C@H]1[C@H]1C(=O)C=C3[C@@]4(C)C=C(C#N)C(=O)C(C)(C)[C@@H]4CC[C@@]3(C)[C@]1(C)CC2` [Bardoxolone Methyl], the nuclei count falls from 102 to 4.35.

Going from `CSc1cccc(Nc2ncc3cc(-c4c(Cl)cccc4Cl)c(=O)n(C)c3n2)c1` to `Cc1ccc(NC(=O)c2ccc(CN3CCN(C)CC3)cc2)cc1Nc1nccc(-c2cccnc2)n1` [Imatinib], the nuclei count rises from 72.2 to 101.

Compared with `Cc1ccc(NC(=O)c2ccc(CN3CCN(C)CC3)cc2)cc1Nc1nc(-c2cccnc2)cs1` [Masitinib (AB1010)], `Cc1ccc(C(=O)Nc2ccc(CN3CCN(C)CC3)c(C(F)(F)F)c2)cc1C#Cc1cnc2[nH]ncc2c1` [GZD824 Dimesylate] is lower in nuclei count: 90.7 for the first, 14.1 for the second.

In the case of `Cn1cc(C2=C(c3ccc(Cl)cc3Cl)C(=O)NC2=O)c2ccccc21`, the nuclei count is reported as 94.8 and 92.7.
In the case of `CN(C)CCCn1cc(C2=C(c3c[nH]c4ccccc34)C(=O)NC2=O)c2ccccc21`, the nuclei count is reported as 55.6 and 47.3.
